HIF-2a block: HIF-2a inhibition. 786-0 RCC cells HIF-2a reporter, luciferase luminescence, overnight. hit rate 0.72% among 360,000. inhibition, % at 18.8 µM;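 active = inhibition of the luminescence signal of 40% or more relative to plate controls, in a single-dose primary screen at 18.75 µM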
CF NFkB inh: blocks PAF-induced NF-kB reporter in cystic fibrosis cells | KKLEB NF-kB-GFP reporter, GFP fluorescence overnight | inhibition, % at 5 µM | hit rate 0.86% among 360,000 | AID 588850;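 active = at least 50% inhibition at 5 µM, scaled per plate between neutral and stimulator controls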;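 note: PAF is a Pseudomonas aeruginosa culture filtrate used as stimulus; plate controls were PAF-stimulated DMSO wells for no effect and unstimulated DMSO wells for full effect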
CHOP inh: inhibitors of CHOP induction in ER stress response. hit rate 3.8% among 220,000. CHO-K1 CHOP-promoter luciferase, tunicamycin-induced, 15-18 h. inhibition, % at 10 µM. AID 2732;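 active = compounds that reduced the stress-induced luciferase reporter signal by more than about 70% of percent inhibition, limit read from the data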;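 note: 0% = tunicamycin plus vehicle and 100% = wells without tunicamycin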
Peg3 prom inh: reduces Peg3 promoter-driven luciferase expression in HeLa. HeLa PEG-Prom luciferase reporter, luminescence, overnight. inhibition, % at 20 µM. hit rate 1.7% among 360,000;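 active = inhibition of at least 50% at 20 µM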
KKLEB cytotox: CF airway cell cytotoxicity counter-screen; KKLEB CF airway cells viability, ATPlite luminescence, overnight; hits give low values; cells stimulated with P. aeruginosa culture filtrate; activity change (cytotoxicity), % at 5 µM; hit rate 0.36% among 360,000;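 active = corrected activity change at or below -50% at 5 µM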
TRPM1 prom inh: MITF TRPM1 promoter inhibition in SK-MEL-5 cells; AID 488899; inhibition, % at 12.5 µM; hit rate 0.83% among 330,000; SK-MEL-5 TRPM1 promoter luciferase, 24 h;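 active = mean inhibition across replicates of 60% or more, whatever share of single replicates reaches that level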
An asterisk follows results filed as active; x = no result given. Rows were chosen to be rich in hits. Some 4.3% of all compounds tested hit in one or more screens of this group.

SMILES	HIF-2a block	CF NFkB inh	CHOP inh	Peg3 prom inh	KKLEB cytotox	TRPM1 prom inh
COc1ccc(NC(=S)NNC(=O)COc2ccc(Cl)cc2Cl)cc1	-1	-18	-1	7	3	7
O=Cc1ccc(Sc2ncccn2)o1	19	-1	6	1	-6	10
CN(Cc1cnn(Cc2ccccc2)c1)C(=O)CN=C1NS(=O)(=O)c2ccccc21	5	2	x	17	4	x
COc1cc(OC)cc(C(=O)N2CCN(S(=O)(=O)c3ccc(Cl)s3)CC2)c1	20	-15	x	13	7	2
CCN(CC)CCOC(=O)c1ccc(NC(=O)CCCN2C(=O)S/C(=C/c3ccc(OC)cc3)C2=S)cc1	79*	29	x	108*	-1	24
O=C(N/N=C/c1ccc(-c2cccc(C(F)(F)F)c2)o1)c1ccccc1O	-1	13	90*	38	-3	8
OC[C@@H]1CN(Cc2ccc3c(c2)OCO3)C[C@H](n2cnc3c(NC4CCC4)ncnc32)O1	14	21	x	-5	-1	x
Cc1cccc(NC(=O)CCCn2cc([N+](=O)[O-])cn2)n1	18	4	22	-5	-4	-16
COc1ccccc1N1CCN(C(=S)Nc2ccc3nc(N4CCOCC4)cc(C)c3c2)CC1	-13	20	25	-8	-17	6
COc1ccc(CC(N)c2csc(NC(=O)Nc3ccccc3-c3ccccc3)n2)cc1 (configuration not stated)	9	15	x	92*	-15	x
COc1ccc(-c2c3c(nc4sc5c(Cl)nc(C)nc5c24)CCC3)cc1	-2	-6	-39	109*	2	47
COc1cc(OC)c2c(-c3cccc(-c4ccc(C(C)=O)cc4)c3)cc(=O)oc2c1	1	55*	x	-12	-6	42
C/C(=N\NC(=O)c1cc(-c2cccc([N+](=O)[O-])c2)n[nH]1)c1ccccc1O	-18	-4	94*	18	3	-9
O=C1NCCCC1C(=O)N/N=C/c1cccc(Cl)c1 (configuration not stated)	5	9	6	5	-6	-7
CCC(C)c1ccccc1NC(=O)CN1CCN(C/C=C/c2ccccc2)CC1 (configuration not stated)	11	-4	75*	22	2	3
CN(C)S(=O)(=O)c1ccc(Cl)c(NC(=O)CSc2nc3c(cc2C#N)C(=O)CC(C)(C)C3)c1	17	28	21	-15	-4	-1
Cc1cc(N/N=C/c2ccc(F)cc2)nc(-n2nc(C)cc2C)n1	-14	-17	90*	4	8	x
COC(=O)CCCn1cc(CN2CC(N3CCCC3)CS2(=O)=O)nn1 (configuration not stated)	2	x	x	x	x	x
NC(Cc1ccc(Cl)cc1)c1csc(Nc2nccc(C(F)(F)F)n2)n1 (configuration not stated)	10	-4	x	83*	-23	x
O=[N+]([O-])c1ccc(-[n+]2ccc3ccccc3c2)c([N+](=O)[O-])c1	34	82*	x	96*	-81*	89*
Cc1nnc2n(c1=O)C(CS(=O)(=O)c1ccc3ccccc3c1)CS2 (configuration not stated)	16	8	2	6	5	3
CC12CCC(=O)C=C1CCC1C2C(O)CC2(C)C1CCC2(O)C(=O)COC(=O)COCC(=O)O (configuration not stated)	15	70*	x	-2	19	16
COc1ccc(OC)c(NC(=O)CSc2nnc3ccc(-c4ccccn4)nn23)c1	13	-12	x	-13	6	15
O=C(COc1ccc(Br)cc1F)NC1CC1	-98	-4	x	-55	3	-45
CC(C)(C)c1ccc(S(=O)(=O)N2CC(C(=O)O)Oc3ccc(Cl)cc32)cc1 (configuration not stated)	7	-11	x	13	7	16
CCCCCCCC(=O)N/N=C/c1ccc([N+](=O)[O-])o1	5	-4	14	-10	8	37
C=C[C@]1(C)C[C@@H](OC(=O)CSCCN(CC)CC)[C@]2(C)C(C)CC[C@]3(CCC(=O)[C@H]32)[C@@H](C)[C@@H]1O (some centres not stated)	-7	-12	x	-27	13	-6
NC(COCc1ccccc1)c1csc(Nc2ccc(C(F)(F)F)cn2)n1 (configuration not stated)	9	-5	x	102*	7	x
CCN(C(=O)CSc1nc2ccccc2n1C)C1CCS(=O)(=O)C1 (configuration not stated)	10	3	x	-1	-3	2
CCN1CCN(C2=C(NS(=O)(=O)c3ccc(C)cc3)C(=O)c3ccccc3C2=O)CC1	-41	31	x	-29	6	70*

High-throughput results deposited in PubChem by several laboratories.
